Calls of active or inactive are those of the source.
Columns and labels:
Albumin (Bos taurus) = Albumin (Bos taurus) (UniProt P02769); assay: bovine serum albumin binders on microarray, profiling panel, artefact control for SMM control protein annotation, biochemical, small-molecule microarray, Alexa647 label, 635/667 nm fluorescence (AID 1118); settings: BSA-A647 binding, fluorescence 635 nm, higher = more signal;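 note: score merges 667 nm emission intensity and signal-to-noise per printed compound spot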
[1] = small-molecule microarray binders of probe aXIP, primary screen, biochemical, NeuroSMM set, 635/667 nm fluorescence (AID 1119); settings: higher = more signal, called active from +8 up or from −8 down;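 note: probe is the protein aXip251-270 applied at 1 µg/mL to compound-printed slides; binding of probe to printed compounds measured as 667 nm fluorescence plus signal to noise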
[2] = small-molecule binders of probe aNOTCH3, primary screen, biochemical, small-molecule microarray, 635/667 nm fluorescence (AID 1120); settings: higher = more signal;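 note: probe is a biotin-tagged antibody raised against NOTCH3 rather than NOTCH3 protein; score merges spot fluorescence near 667 nm with spot signal to noise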
[3] = small-molecule binders of probe aNOTCH2, primary screen, biochemical, small-molecule microarray, 635/667 nm fluorescence (AID 1121); settings: higher = more signal;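 note: score merges feature fluorescence read at 667 nm with its signal to noise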
[4] = biological target: Carbonic anhydrase 2 (Homo sapiens) (UniProt P00918); assay: CAII small-molecule binders, profiling panel, biochemical, small-molecule microarray, Alexa647-labelled CAII (AID 1122); settings: CAII-A647 binding fluorescence, higher = more signal
[5] = COS7 lysate on small-molecule microarray, probe aHis, 635 nm (AID 1123); settings: COS7 cell lysate, fluorescence, higher = more signal;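 note: z-score combines 667nm fluorescence intensity with signal-to-noise per printed compound spot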
[6] = compound binding in COS7 lysate, probe aLAP1, primary screen, cell lysate, small-molecule microarray (AID 1124); settings: probe aLAP1, fluorescence, higher = more signal;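 note: lysate comes from COS7 cells expressing LAP1 and is applied at 0.3 µg/mL; score merges spot fluorescence near 667 nm with signal-to-noise over triplicate slides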
Sam68 (KHDRBS1) = assay: Sam68 small-molecule binders, primary screen, biochemical, small-molecule microarray, 635 nm fluorescence (AID 1125); settings: small-molecule microarray binding, higher = more signal;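 note: score merges 667 nm channel intensity with signal to noise over triplicate slides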
[7] = tested on: Chordin-like protein 2 (CHRDL2); assay: CHRDL2 small-molecule binders, primary screen, biochemical, small-molecule microarray, 635 nm fluorescence (AID 1126); settings: small-molecule microarray binding, fluorescence 635 nm; higher = more signal;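 note: printed compound slides probed with Chrdl2 protein at 4 µg/mL for 1 h at 4 C; score merges 667 nm emission intensity with signal to noise over three replicate slides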
[8] = biological target: Concanavalin-A (Canavalia ensiformis) (UniProt P02866); assay: ConA small-molecule binders, primary screen, artefact control for SMM control protein annotation, biochemical, small-molecule microarray, Alexa647 label, 635 nm (AID 1127); settings: ConA-A647 binding fluorescence, higher = more signal;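 note: z combines 667 nm emission intensity with signal-to-noise across three replicate slides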
Concanavalin-A (Canavalia ensiformis), sequence (P02866 whole entry, looked up): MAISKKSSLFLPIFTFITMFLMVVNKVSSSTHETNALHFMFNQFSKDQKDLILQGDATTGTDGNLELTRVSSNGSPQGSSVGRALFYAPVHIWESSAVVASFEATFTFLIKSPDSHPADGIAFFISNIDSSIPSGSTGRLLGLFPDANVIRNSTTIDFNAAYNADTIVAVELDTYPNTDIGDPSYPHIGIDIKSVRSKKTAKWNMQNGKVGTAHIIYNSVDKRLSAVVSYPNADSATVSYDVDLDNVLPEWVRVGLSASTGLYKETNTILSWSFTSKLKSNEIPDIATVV

Albumin (Bos taurus), sequence (P02769 whole entry, looked up): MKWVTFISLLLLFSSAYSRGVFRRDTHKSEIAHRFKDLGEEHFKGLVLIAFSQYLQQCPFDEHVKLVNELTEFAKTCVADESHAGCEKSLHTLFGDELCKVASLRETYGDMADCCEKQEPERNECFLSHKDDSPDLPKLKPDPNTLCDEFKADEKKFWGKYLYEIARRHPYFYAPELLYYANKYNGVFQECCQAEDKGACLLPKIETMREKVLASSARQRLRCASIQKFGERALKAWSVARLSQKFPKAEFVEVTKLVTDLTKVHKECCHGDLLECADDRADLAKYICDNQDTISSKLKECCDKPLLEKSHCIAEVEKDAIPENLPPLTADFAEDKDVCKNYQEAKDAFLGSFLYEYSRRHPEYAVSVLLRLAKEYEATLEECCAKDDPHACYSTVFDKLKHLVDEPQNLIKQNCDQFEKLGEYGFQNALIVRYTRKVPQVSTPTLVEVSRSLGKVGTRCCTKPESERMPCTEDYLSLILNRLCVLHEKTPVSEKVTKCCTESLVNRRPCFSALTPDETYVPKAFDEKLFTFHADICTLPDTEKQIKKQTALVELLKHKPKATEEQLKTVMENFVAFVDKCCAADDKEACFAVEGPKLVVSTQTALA

Compound | composite z-score (Albumin (Bos taurus)) | composite Z-score [1] | composite z-score [2] | composite z-score [3] | composite z-score [4] | composite z-score [5] | composite z-score [6] | composite z-score (Sam68 (KHDRBS1)) | composite z-score [7] | composite z-score [8]
CC(C)N1C(=O)C[C@@](C(=O)NCC(F)(F)F)(c2ccc([N+](=O)[O-])cc2)[C@H]1c1ccc(CO)cc1 | 0.0344 | 0.447 (inactive) | -0.0636 | -0.173 | 0.662 | 1.22 | -0.0253 | 0.933 | -0.035 | 0.688
C=CC[C@@]1(C(=O)NCCN2CCOCC2)N=C(c2ccc(OCCCO)cc2)O[C@@H]1c1ccccc1N=[N+]=[N-] | 0.711 | 0.346 (inactive) | -0.396 | -0.109 | 0.716 | 1.62 | 0.232 | 0.176 | 0.703 | -0.572
NC(=O)[C@@H]1[C@H]2C(=O)O[C@H](c3ccccc3)[C@H](c3ccccc3)N2[C@H](c2ccc(O)cc2)[C@@]12C(=O)Nc1ccccc12 | 0.257 | -0.622 (inactive) | -0.288 | -0.155 | 0.75 | 2.37 | 0.691 | 0.203 | -1.73 | -0.161
COc1cc2c(cc1OC)CN(C(=O)[C@H]1[C@@H]3C(=O)O[C@@H](c4ccccc4)[C@@H](c4ccccc4)N3[C@@H](c3ccc(O)cc3)[C@]13C(=O)Nc1ccc(C#CCCO)cc13)CC2 | 0.184 | 0.274 (inactive) | 0.176 | -0.0474 | 0.213 | 1.46 | 0.127 | 1.24 | 0.077 | 0.964
COCCOC(=O)N1C(=O)[C@@]2(c3cc(C#CC4(O)CCCCCC4)ccc31)[C@H](c1ccc(OCCO)cc1)N1[C@H](c3ccccc3)[C@H](c3ccccc3)OC(=O)[C@H]1[C@@H]2C(=O)N1CCN(c2ncccn2)CC1 | 0.716 | -0.232 (inactive) | 0.0026 | -0.146 | 0.497 | 1.46 | -0.163 | 1.3 | 0.34 | 1.13
O=C1[C@@]23C=C(Br)[C@H](C[C@@H]2CCOC3)[C@@]12CO2 | -0.169 | -0.775 (inactive) | 0.146 | -0.162 | -0.0433 | -0.128 | 0.522 | 0.166 | 0.518 | 0.311
CC(C)C(O)C1C=CC2C(=O)N(c3ccccc3)C(=O)C2N1Nc1ccc([N+](=O)[O-])cc1 (stereo not given) | 0.963 | 2.65 (inactive) | 1.2 | 0.185 | 0.719 | 1.84 | 0.894 | 1.13 | -0.565 | 0.726
COC(=O)[C@@]1(Cc2ccc(OC)cc2)[C@@H]2C(=CC(=O)[C@H]2CC(=O)C(=O)N2CCCC2)CN1C(=O)c1ccccc1 | 0.826 | -0.0056 (inactive) | 0.132 | -0.152 | 0.558 | 2.23 | 0.0014 | -0.685 | -0.694 | 0.0351
CN(C)C(=O)[C@]1(Cc2ccccc2N=[N+]=[N-])N=C(c2ccc(OCCCO)cc2)O[C@@H]1c1ccccc1N=[N+]=[N-] | 0.872 | -1.05 (inactive) | 0.201 | 0.134 | 0.556 | 2.85 | 0.274 | 1.29 | -0.206 | 1.14
CCOC(=O)C[C@H]1[C@H](OC(=O)c2ccc(C(=O)c3ccccc3)cc2)[C@@H](NC(=O)CC(C)C)c2cc(OCCCO)ccc2N1C(=O)c1ccc2ccccc2n1 | 0.577 | -0.86 (inactive) | 0.206 | -0.114 | 0.232 | 1.21 | 0.323 | 1.29 | 0.448 | 1.12
CCOC(=O)C[C@H]1[C@H](OC(=O)c2ccc(C(=O)c3ccccc3)cc2)[C@@H](NC(=O)c2ccccc2)c2cc(OCCCO)ccc2N1C(=O)c1ccc2ccccc2n1 | 0.783 | -0.386 (inactive) | 0.0561 | -0.0187 | 0.418 | 1.53 | 0.612 | 1.33 | -0.284 | 1.05
CC(C)=CCN[C@H](CO)c1ccccc1 | -0.0472 | -0.139 (inactive) | -0.0122 | -0.14 | -0.115 | 0.0524 | -0.021 | -0.127 | 0.218 | 0.0857
CCCC[C@H]1OB(O)C[C@H]2C1=C(COC)C[C@H]1C(=O)N(C)C(=O)[C@H]12 | -0.126 | -0.618 (inactive) | -0.0328 | -0.201 | 0.39 | 0.502 | 0.0459 | 0.462 | 0.245 | 0.744
C[N+](C)(C)CCCC[C@@H]1NC(=O)[C@H]2C[C@@H](C(=O)NCCCCCCNC(=O)CS)[C@@H](c3cccc(OCCO)c3)N2C1=O | 0.492 | 3.4 (inactive) | -0.246 | -0.146 | 0.881 | 1.8 | 0.864 | -0.365 | -1.44 | -0.338
C=CCN1C(=O)[C@]2(O[C@H](CCn3cc([C@H](O)c4ccccc4)nn3)[C@@H]([Si](C)(C)c3ccc(OC)cc3)[C@@H]2C)c2ccccc21 | -0.0698 | 0.0503 (inactive) | -0.253 | -0.156 | -0.238 | -0.011 | 0.0809 | -0.776 | -0.278 | -0.847
O=C(OCc1ccccc1)C1=CCC2c3[nH]c4ccccc4c3C(=O)C1N2S(=O)(=O)c1ccccc1[N+](=O)[O-] (stereo not given) | 0.994 | 0.0421 (inactive) | 0.6 | 0.285 | 0.777 | 2.61 | 0.335 | 1.06 | -0.328 | 0.996
CCCC#C[Si](O[C@H](CC)c1cn(Cc2cccc(Cl)c2)nn1)(C(C)C)C(C)C | 0.697 | -0.014 (inactive) | 0.0715 | -0.179 | 0.182 | 1.03 | 0.249 | 1.18 | 0.103 | 0.7

Source: PubChem BioAssay
